The subject of experiment [1] is Wnt5a (protein binding on small-molecule microarray). Nature of the experiment: Wnt5a binders on small-molecule microarray, primary screen, biophysical, 635/667 nm fluorescence (AID 1142).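 Further: fluorescence read at 667 nm with signal to noise per printed feature.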 The following applies: 635 nm fluorescence, higher = more signal.
A short description of experiment [2]: cell viability in Huh7 cells, primary screen, cytotoxicity control for HCV replication inhibitor project, CellTiter-Glo luminescence, basal, 48 h (AID 1143).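 Further: Huh7 hepatoma cells carrying a hepatitis C replication reporter with no stimulus; test concentration not given here.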 The following applies: Huh7 HCV replicon, higher = more signal, called active from +8 up or from −8 down.
A short description of experiment [3]: P. aeruginosa biofilm formation inhibitors, primary screen, PAO1 strain, BacTiter-Glo luminescence, LB-PBS (AID 1144). The settings on record: 12 h, higher = more signal.
Experiment [4] in a line: CREB reporter modulators without forskolin, primary screen, cell-based, PC12, CRE-LacZ reporter, unstimulated (AID 1145). The following applies: no forskolin, luminescence, 4.5 h, higher = more signal, called active from +8 up or from −8 down.
Experiment [5] can be described thus: CREB reporter modulators under forskolin, primary screen, cell-based, PC12, CRE-LacZ reporter, forskolin-stimulated (AID 1146).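 Further: PC12 cells with 6xCRE LacZ reporter stimulated by forskolin 10 µM; beta-galactosidase reporter signal reflecting CREB driven transcription.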 The settings on record: luminescence, 4.5 h, higher = more signal, called active from +8 up or from −8 down.
For experiment [6], the target named is Streptavidin (Streptomyces avidinii) (UniProt P22629). Nature of the experiment: streptavidin binders on small-molecule microarray, primary screen, artefact control for SMM compound annotation, biophysical, 635/667 nm fluorescence (AID 1147).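 Further: signal reflects streptavidin binding to arrayed compounds as a control protein.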 The settings on record: streptavidin binding, higher = more signal.
Experiment [7] in a line: small-molecule binders of probe aInhba, primary screen, biochemical, small-molecule microarray, 635/667 nm fluorescence (AID 1148).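 Further: score merges 667nm spot fluorescence with signal-to-noise for antibody binding to printed compounds.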 The following applies: higher = more signal.
For experiment [8], the target named is Torsin-1A (Homo sapiens) (UniProt O14656). Nature of the experiment: torsin A binders from cell lysate, primary screen, small-molecule microarray, wild-type, 635/667 nm (AID 1149). The settings on record: COS7 hTOR1A-WT lysate, 635 nm fluorescence, higher = more signal.
For experiment [9] the target is unchanged. Nature of the experiment: small-molecule binders of mutant TOR1A in lysate, primary screen, cell lysate, small-molecule microarray, COS7 lysate, 635/667 nm fluorescence (AID 1150).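 Further: score pools 667 nm emission and signal to noise measuring lysate protein binding.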 The settings on record: COS7 hTOR1A mutant lysate, 635 nm fluorescence, higher = more signal.
For experiment [10], the system named is Sonic hedgehog protein (Shh). Nature of the experiment: small-molecule binders of Shh protein, primary screen, biochemical, small-molecule microarray, 635/667 nm fluorescence (AID 1151).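 Further: Shh protein binding to compounds spotted on small-molecule microarray slides; score combines spot fluorescence intensity with signal-to-noise across triplicate slides.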 The following applies: small-molecule microarray binding, 635 nm fluorescence; higher = more signal.
Experiment [11] in a line: E. coli DRC41 culture turbidity changes, primary screen, E. coli filamentation inducer project, strain DRC41, OD650, 48 h (AID 1152).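 Further: E. coli MC1000 strain DRC41 lacking acrAB efflux pump and sulA.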 The settings on record: E. coli DRC41 (acrAB sulA), higher = more signal, called active from +8 up or from −8 down.
Experiment [12] can be described thus: small-molecule binders of probe aLefty1, primary screen, biochemical, small-molecule microarray, 635/667 nm fluorescence (AID 1153).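 Further: score merges spot fluorescence with signal-to-noise ratio from the scanned slide images.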 The following applies: higher = more signal.
The nature of experiment [13]: PSAC antagonists in infected red cells, primary screen, cell-based, P. falciparum Indochina, OD700, 1 h (AID 1154). The settings on record: P. falciparum Indochina infected RBC osmotic lysis, higher = more signal, called active from +8 up or from −8 down.
A short description of experiment [14]: PSAC antagonists in infected red cells, primary screen, cell-based, P. falciparum Indochina, OD700, 2 h (AID 1155).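 Further: lysis reports solute entry through the parasite surface anion channel PSAC; channel blockers reduce lysis of infected cells.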 The following applies: P. falciparum Indochina infected erythrocytes, osmotic lysis OD700; higher = more signal, called active from +8 up or from −8 down.
Experiment [15] in a line: osmotic lysis modulators in infected erythrocytes, primary screen, PSAC antagonist project, cell-based, P. falciparum Indochina, OD700, 3 h (AID 1156). The following applies: higher = more signal, called active from +8 up or from −8 down.
The nature of experiment [16]: PSAC antagonists in infected red cells, primary screen, cell-based, P. falciparum Indochina, OD700, 18 h (AID 1157). The settings on record: P. falciparum Indochina infected erythrocytes, osmotic lysis OD700, 18 h; higher = more signal, called active from +8 up or from −8 down.
Experiment [17] is described as follows: modulators of S6 phosphorylation in cells, primary screen, cell-based, A549, cytoblot, luminescence, serum-stimulated (AID 1158).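 Further: serum-stimulated A549 lung adenocarcinoma cells; signal is phosphorylated S6 detected by cytoblot immunostaining with HRP secondary.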 The settings on record: A549 phospho-S6 cytoblot, 5 h, higher = more signal.
The target of experiment [18] is NADPH oxidase 2 (Homo sapiens) (UniProt P04839). Nature of the experiment: NOX2-dependent H2O2 signal modulators, primary screen, NOX inhibitor project, cell-based, HEK293-NOX2, PMA-stimulated, Amplex Red fluorescence (AID 1159). Further: test concentration not given here. The following applies: 45 min, higher = more signal, called active from +8 up or from −8 down.
Experiment [19] deals with NADPH oxidase 4 (Homo sapiens) (UniProt Q9NPH5). Nature of the experiment: NOX4-dependent H2O2 signal modulators, primary screen, NOX inhibitor project, cell-based, HEK293-NOX4, tetracycline-induced, Amplex Red fluorescence (AID 1160). The following applies: 45 min, higher = more signal, called active from +8 up or from −8 down.
Experiment [20] concerns the target NADPH oxidase 5 (Homo sapiens) (UniProt Q96PH1). Nature of the experiment: NOX5-dependent H2O2 signal modulators, primary screen, NOX inhibitor project, cell-based, HEK293-NOX5, Amplex Red fluorescence (AID 1161). The settings on record: HEK293-NOX5, ionomycin, 45 min, higher = more signal.

Calls of active or inactive are those of the source. Unless noted, how the calls were made is not given here.

Sequence of NADPH oxidase 2 (Homo sapiens) (P04839 whole entry, looked up): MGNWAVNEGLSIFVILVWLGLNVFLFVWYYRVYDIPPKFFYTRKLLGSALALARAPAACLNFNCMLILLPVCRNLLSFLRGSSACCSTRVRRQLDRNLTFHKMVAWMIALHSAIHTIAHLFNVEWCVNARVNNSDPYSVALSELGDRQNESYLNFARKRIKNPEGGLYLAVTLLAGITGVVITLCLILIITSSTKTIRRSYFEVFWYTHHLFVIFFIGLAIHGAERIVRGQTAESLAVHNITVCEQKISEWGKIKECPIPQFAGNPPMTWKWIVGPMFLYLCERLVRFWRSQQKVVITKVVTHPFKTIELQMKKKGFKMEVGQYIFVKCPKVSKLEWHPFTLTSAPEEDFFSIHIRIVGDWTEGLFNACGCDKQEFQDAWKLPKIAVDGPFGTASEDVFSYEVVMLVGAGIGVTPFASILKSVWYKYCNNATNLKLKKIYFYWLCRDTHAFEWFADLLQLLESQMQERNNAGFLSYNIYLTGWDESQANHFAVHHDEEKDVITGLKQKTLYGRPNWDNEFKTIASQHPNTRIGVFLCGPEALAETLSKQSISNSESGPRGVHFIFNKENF
Sequence of NADPH oxidase 4 (Homo sapiens) (Q9NPH5 whole entry, looked up): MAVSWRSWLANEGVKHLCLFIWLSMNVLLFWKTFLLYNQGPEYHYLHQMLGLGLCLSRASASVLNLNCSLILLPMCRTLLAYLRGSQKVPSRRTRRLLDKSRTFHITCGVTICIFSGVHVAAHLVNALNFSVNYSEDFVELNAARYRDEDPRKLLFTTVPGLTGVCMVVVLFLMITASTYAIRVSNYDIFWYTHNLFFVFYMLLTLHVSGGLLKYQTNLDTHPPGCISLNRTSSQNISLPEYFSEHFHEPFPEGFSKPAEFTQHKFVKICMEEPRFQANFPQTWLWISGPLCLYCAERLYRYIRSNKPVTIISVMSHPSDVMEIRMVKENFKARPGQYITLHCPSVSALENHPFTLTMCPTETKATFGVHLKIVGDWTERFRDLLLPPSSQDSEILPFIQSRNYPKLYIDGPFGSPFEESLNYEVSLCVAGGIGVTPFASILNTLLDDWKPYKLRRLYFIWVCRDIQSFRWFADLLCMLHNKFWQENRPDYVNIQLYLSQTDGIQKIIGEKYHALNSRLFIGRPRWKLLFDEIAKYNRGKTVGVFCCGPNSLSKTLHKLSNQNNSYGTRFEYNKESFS
Sequence of Streptavidin (Streptomyces avidinii) (P22629 whole entry, looked up): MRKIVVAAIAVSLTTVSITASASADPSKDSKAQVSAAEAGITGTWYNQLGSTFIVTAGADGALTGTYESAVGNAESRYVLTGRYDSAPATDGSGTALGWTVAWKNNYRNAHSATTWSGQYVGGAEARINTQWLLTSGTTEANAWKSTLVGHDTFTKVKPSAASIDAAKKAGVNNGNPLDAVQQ
Sequence of NADPH oxidase 5 (Homo sapiens) (Q96PH1 whole entry, looked up): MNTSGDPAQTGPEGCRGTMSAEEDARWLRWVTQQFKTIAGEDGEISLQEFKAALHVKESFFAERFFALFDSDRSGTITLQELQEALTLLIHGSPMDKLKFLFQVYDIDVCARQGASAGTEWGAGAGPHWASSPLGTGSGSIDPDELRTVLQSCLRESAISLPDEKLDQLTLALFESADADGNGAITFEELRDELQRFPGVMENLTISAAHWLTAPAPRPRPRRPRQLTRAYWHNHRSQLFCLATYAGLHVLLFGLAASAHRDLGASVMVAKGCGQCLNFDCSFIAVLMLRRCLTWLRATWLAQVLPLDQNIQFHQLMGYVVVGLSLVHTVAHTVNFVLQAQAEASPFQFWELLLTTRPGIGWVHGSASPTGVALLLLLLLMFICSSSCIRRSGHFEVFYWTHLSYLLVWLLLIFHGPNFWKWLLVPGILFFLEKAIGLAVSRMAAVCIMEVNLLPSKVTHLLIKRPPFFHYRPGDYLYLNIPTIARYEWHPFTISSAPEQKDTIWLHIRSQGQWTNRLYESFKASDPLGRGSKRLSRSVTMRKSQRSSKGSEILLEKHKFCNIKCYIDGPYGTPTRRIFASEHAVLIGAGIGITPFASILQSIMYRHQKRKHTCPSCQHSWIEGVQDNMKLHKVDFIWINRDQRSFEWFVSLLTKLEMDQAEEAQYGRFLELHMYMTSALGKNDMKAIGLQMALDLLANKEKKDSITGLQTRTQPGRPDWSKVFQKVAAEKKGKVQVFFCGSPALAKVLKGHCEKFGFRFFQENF
Sequence of Torsin-1A (Homo sapiens) (O14656 whole entry, looked up): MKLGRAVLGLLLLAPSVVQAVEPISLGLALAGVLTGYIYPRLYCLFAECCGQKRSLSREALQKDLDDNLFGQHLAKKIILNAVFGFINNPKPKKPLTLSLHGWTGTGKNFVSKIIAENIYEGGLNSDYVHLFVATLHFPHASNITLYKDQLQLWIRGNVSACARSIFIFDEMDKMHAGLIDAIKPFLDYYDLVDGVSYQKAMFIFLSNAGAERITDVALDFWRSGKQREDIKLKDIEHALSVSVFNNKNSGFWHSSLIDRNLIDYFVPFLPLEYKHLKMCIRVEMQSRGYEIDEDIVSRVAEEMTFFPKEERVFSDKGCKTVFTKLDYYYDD

On to `O=C1C2C=CC(C(O)C3CCCCC3)N(n3cnnc3)C2C(=O)N1Cc1ccccc1` (stereo not given), for which the composite z-score in experiment [1] was 0.364; in experiment [6] it was 0.203; in experiment [7], 0.229; in [8] it was 0.187; in experiment [9] it was 0.64; in experiment [10], 1.65. The composite z-score in experiment [12] turned out to be 0.375. Also, the z-score was -4.7 (inactive) in experiment [2]; -1.2 (inactive) in experiment [3]; -0.135 (inactive) in experiment [4]; -0.233 (inactive) in experiment [5]; 0.253 (inactive) in experiment [11]; 2.45 (inactive) in experiment [13]. Further, the z-score is -0.471 (inactive) in [14]; 0.312 (inactive) in [15]; -1.6 (inactive) in experiment [16]; 1.75 in experiment [17]; -4 (inactive) in experiment [18]; -0.921 (inactive) in [19]. The z-score in [20] was -5.07.

`Cc1ccc(S[C@]2(C(=O)NCC(F)(F)F)CC(=O)N(Cc3ccccc3C(F)(F)F)[C@@H]2c2ccc(CO)cc2)cc1`: the composite z-score in experiment [1] was -0.186; in experiment [6], -1; in [7], -0.179; in [8], -1.23; in [9] it was 0.0748; in experiment [10], -0.972. Further, the composite z-score in experiment [12] was 0.007. The z-score was 0.518 (inactive) in [2]; 0.0205 (inactive) in experiment [3]; -0.349 (inactive) in experiment [4]; -0.163 (inactive) in [5]; -0.262 (inactive) in experiment [11]; 1.4 (inactive) in experiment [13]. Besides, the z-score in [14] is -0.107 (inactive); in experiment [15], -0.142 (inactive); in experiment [16], 0.135 (inactive); in experiment [17], -0.0621; in experiment [18], -2.02 (inactive); in experiment [19] it was 0.426 (inactive). The z-score in experiment [20] is -0.0735.

As for `COc1cc(CO)cc(I)c1O[C@H]1C=C(C(=O)NCCO)C[C@@H]2O[C@H]12`, the composite z-score is 0.815 in experiment [1]; 0.717 in [6]; -0.0589 in experiment [7]; 1.58 in experiment [8]; 0.125 in [9]; 1.59 in [10]. Also, the composite z-score in [12] was 0.369. Further, the z-score in experiment [2] is -4.18 (inactive); in [3] it was -0.583 (inactive); in experiment [4], 3.65 (inactive); in experiment [5], 3.07 (inactive); in [11], -0.211 (inactive); in experiment [13], 11.1 (active). Further, the z-score in experiment [14] is 3.45 (inactive); in experiment [15] it was 2.06 (inactive); in [16], 2 (inactive); in experiment [17], 0.179; in experiment [18], 1.46 (inactive); in experiment [19], -0.691 (inactive). In experiment [20], the z-score is -6.01.

As to `O=C1OCCC=C[C@H]2OC34C=CCN(c5ccc6ccccc6c5)C(=O)[C@H]3N(CCO)C(=O)[C@@H]4C12` (stereo not given in full), the composite z-score in experiment [1] was -0.457; in experiment [6] it was -0.906; in experiment [7], -0.753; in [8] it was -1.41; in experiment [9], -0.669; in experiment [10] it was 0.116. In addition, the composite z-score in [12] was -0.815. In addition, the z-score in [2] was 0.291 (inactive); in experiment [3], -0.663 (inactive); in experiment [4], -0.887 (inactive); in [5] it was 0.463 (inactive); in experiment [11] it was -0.701 (inactive); in [13] it was 0.809 (inactive). In addition, the z-score in [14] was 0.791 (inactive); in experiment [15], 1.11 (inactive); in [16], 0.332 (inactive); in experiment [17], -0.366; in experiment [18], 1.47 (inactive); in experiment [19], -0.0539 (inactive). Also, the z-score in experiment [20] came out at 2.41.

Consider `COC(=O)[C@@]1(Cc2ccccc2)[C@H]2c3cc(C(=O)N(C)C)n(CCO)c3C[C@H]2CN1C(=O)c1ccccc1`, for which the composite z-score is 0.518 in experiment [1]; 2.16 in experiment [6]; 0.329 in experiment [7]; -0.212 in experiment [8]; 0.133 in experiment [9]; -0.611 in experiment [10]. In experiment [12], this compound showed a composite z-score of 0.188. For the same compound, the z-score in experiment [2] is 0.254 (inactive); in experiment [3], 0.409 (inactive); in experiment [4], 0.583 (inactive); in experiment [5], -0.609 (inactive); in [11] it was -1.65 (inactive); in experiment [13], -0.469 (inactive). For the same compound, the z-score in [14] was 0.19 (inactive); in experiment [15], -0.0157 (inactive); in experiment [16], 0.57 (inactive); in experiment [17] it was -0.935; in [18], 0.714 (inactive); in experiment [19] it was 0.111 (inactive). In addition, the z-score in [20] is -0.912.

Turning to `COc1ccccc1CN1C(=O)c2ccccc2[C@](Cc2ccccc2I)(C(=O)NCC(C)C)[C@@H]1c1ccc(CO)cc1`, the composite z-score was 0.0108 in experiment [1]; -0.738 in [6]; 0.126 in [7]; -0.0986 in [8]; -0.61 in experiment [9]; 0.034 in experiment [10]. The same compound registered a composite z-score in [12] of 0.19. The z-score in [2] was -2.13 (inactive); in experiment [3], 0.584 (inactive); in experiment [4], 0.0279 (inactive); in experiment [5], -0.542 (inactive); in [11], 2.48 (inactive); in experiment [13] it was 4.68 (inactive). The z-score in experiment [14] was 1.44 (inactive); in [15], 2.61 (inactive); in [16], 0.745 (inactive); in experiment [17], 0.276; in experiment [18] it was -0.943 (inactive); in experiment [19], 0.928 (inactive). Moreover, the z-score in experiment [20] was -0.234.

On to `CC(C)=CCCC(C)=CC(O)C1C=CC2C(=O)NC(=O)C2N1Nc1ccc(Cl)cc1Cl` (stereo not given), for which the composite z-score is 0.623 in experiment [1]; 1.26 in experiment [6]; -0.0035 in experiment [7]; -0.0743 in [8]; 0.622 in experiment [9]; 0.737 in [10]. The compound further showed a composite z-score in [12] of 0.544. The z-score was -1.64 (inactive) in experiment [2]; -0.815 (inactive) in experiment [3]; 0.822 (inactive) in experiment [4]; 0.501 (inactive) in experiment [5]; -2.85 (inactive) in experiment [11]; 7.58 (inactive) in experiment [13]. Moreover, the z-score is 1.61 (inactive) in [14]; -0.519 (inactive) in experiment [15]; 1.39 (inactive) in experiment [16]; -0.498 in experiment [17]; -1.84 (inactive) in [18]; -5.04 (inactive) in experiment [19]. In addition, the z-score in experiment [20] was -1.53.

For `CCOC(=O)c1cn(C[C@H](Cc2ccccc2)NC(=O)N[C@H](CO)CCc2oc(C(C)=O)c(C(=O)OC)c2C(=O)OC)nn1`, the composite z-score is 0.0532 in experiment [1]; 0.486 in experiment [6]; -0.0762 in experiment [7]; 0.439 in [8]; 0.692 in [9]; 1.63 in [10]. The compound further yielded a composite z-score in [12] of 0.143. The z-score in [2] is -2.84 (inactive); in experiment [3] it was 0.279 (inactive); in [4], 1.4 (inactive); in experiment [5], -0.158 (inactive); in experiment [11] it was -0.427 (inactive); in experiment [13] it was 1.14 (inactive). In addition, the z-score in experiment [14] is -1.06 (inactive); in experiment [15], 0.661 (inactive); in experiment [16], -0.473 (inactive); in experiment [17] it was 0.0878; in experiment [18] it was -3.04 (inactive); in experiment [19], -3.25 (inactive). In addition, in [20], the z-score is -1.9.

(Values after PubChem BioAssay.)
